# In all, about 33,000 sequences were measured (“E-score (-0.5 to 0.5)”: median about -0.043, highest 2% from about 0.37 on). This excerpt belongs to a sample that is enriched for the highest values.
# Target: T1, Upc2 (UniProt Q12151)
# T1 sequence: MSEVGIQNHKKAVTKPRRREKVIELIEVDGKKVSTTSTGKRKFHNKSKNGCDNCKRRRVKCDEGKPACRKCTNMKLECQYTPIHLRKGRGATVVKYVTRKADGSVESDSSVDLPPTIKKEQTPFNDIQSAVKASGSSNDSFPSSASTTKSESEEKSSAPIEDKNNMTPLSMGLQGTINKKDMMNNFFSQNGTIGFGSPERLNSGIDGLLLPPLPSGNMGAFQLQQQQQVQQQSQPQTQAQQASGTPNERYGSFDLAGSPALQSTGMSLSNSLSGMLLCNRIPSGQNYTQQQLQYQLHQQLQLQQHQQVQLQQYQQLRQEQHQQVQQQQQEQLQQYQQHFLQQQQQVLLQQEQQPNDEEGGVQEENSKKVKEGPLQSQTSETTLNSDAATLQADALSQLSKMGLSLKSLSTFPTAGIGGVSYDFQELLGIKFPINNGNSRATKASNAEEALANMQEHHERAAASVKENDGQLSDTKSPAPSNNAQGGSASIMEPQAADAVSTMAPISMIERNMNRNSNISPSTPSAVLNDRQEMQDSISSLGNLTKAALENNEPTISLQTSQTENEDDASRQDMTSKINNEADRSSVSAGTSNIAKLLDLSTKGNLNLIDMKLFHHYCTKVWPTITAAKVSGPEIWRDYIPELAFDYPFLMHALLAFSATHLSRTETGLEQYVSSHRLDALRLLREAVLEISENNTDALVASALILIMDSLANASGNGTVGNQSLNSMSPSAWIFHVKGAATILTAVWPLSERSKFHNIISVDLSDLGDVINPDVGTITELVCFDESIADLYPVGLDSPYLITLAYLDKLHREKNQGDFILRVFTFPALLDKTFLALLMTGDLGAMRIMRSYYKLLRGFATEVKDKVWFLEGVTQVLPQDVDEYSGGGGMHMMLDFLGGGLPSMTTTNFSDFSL
# Assay: PBM E-score (8-mer binding enrichment) (E-score (-0.5 to 0.5)); higher = stronger / more preferred TF binding
# Conditions: protein concentration: 200 nM; construct: GST-full length
# In short: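 Masliner-normalised scans of fluorescent anti-GST signal were the basis for scoring. That signal came from GST-tagged yeast transcription factors applied at about 100-200 nM to double-stranded universal all-10-mer Agilent arrays on fresh or once-stripped slides. Each ungapped eight-base word, pooled with its reverse complement, received an E-score from the Universal PBM Analysis Suite.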
row,Sequence,PBM E-score
1,GGTTACGA,0.408
2,CGGTACGC,0.324
3,ACGATTCA,0.328
4,CCCATCGG,0.0976
5,CTTAGATA,-0.0328
6,AACGACTT,0.305
7,CCGTAGCA,0.0702
8,AGATCGTC,-0.141
9,GATTCGGA,0.11
10,ACGACACG,0.295
11,GTGTACTA,0.127
12,TAACTGAA,-0.0941
13,AAGGAATT,-0.215
14,ACCGGCCC,0.0253
15,ACGACAGG,0.359
16,ATTTCGTG,0.0688
17,TGCATGAA,0.0372
18,CTTGCAGA,-0.17
19,CGCCGTAG,0.0712
20,CGTACCAG,0.39
21,CTGTACAC,0.152
22,ATCGTTAA,0.435
23,CCGAACCG,0.0623
24,ACGAGGCA,0.408
25,CACGAGGG,0.114

row,Sequence,PBM E-score
1,AGCAGCAC,-0.113
2,AACGTAAC,0.245
3,CGACACAG,0.122
4,CCGAGTAC,0.196
5,CGATTCGA,0.0594
6,TAATACGA,0.429
7,AAGAGTAG,-0.128
8,AATACGAA,0.424
9,ACGTTCAT,0.169
10,GCACGATA,-0.0168
11,CTCGTTAA,0.466
12,ACGACGGC,0.333
13,AACGCTAG,-0.089
14,AACGAGGA,0.428
15,ATAGTATC,0.0546
16,GCAAACGC,0.25
17,ACGAGACC,0.347
18,GCACGAGC,-0.0167
19,CCTAGTGA,-0.174
20,CTCCGTAC,0.376
21,GCCGTTCA,0.31
22,GAATTAGC,-0.0225
23,TAATACCA,-0.0667
24,CAGTTTCA,-0.223
25,CGAACGAG,0.427

row,Sequence,PBM E-score
1,GAATTTGA,-0.0533
2,ACGAGGTC,0.371
3,CAGAGACA,-0.356
4,ACGTACGT,0.293
5,ATCTCCTG,-0.0597
6,CCGTAAGA,0.21
7,GACGAGTC,0.0657
8,AAGATACG,0.349
9,CCAAGCTA,-0.182
10,CGTACCTA,0.376
11,GATCGATC,-0.03
12,CCATGGAC,-0.201
13,ACCGCCAG,-0.0637
14,CTGGGGCA,-0.2
15,CGTACCCA,0.376
16,CAGGGTAA,-0.14
17,CATATATC,0.114
18,TAAACGCA,0.399
19,AATGAGCT,-0.163
20,AAGAATCT,-0.148
21,AGTATATG,0.0175
22,ACCGTTAT,-0.0125
23,ACTACGAA,0.185
24,ATGGTCTG,-0.129
25,ATGGCTCA,-0.1

row,Sequence,PBM E-score
1,CGGGAACG,0.404
2,TCAAACGA,0.471
3,GCACGTTA,0.182
4,GAAACGAC,0.423
5,CATACGGA,0.365
6,CAGTCGGA,-0.016
7,ACGAGAAA,0.349
8,TCAAACAA,-0.0805
9,GATACGCA,0.276
10,TGCGGCAA,-0.127
11,CCTATGGC,-0.195
12,CCCGTTTA,0.456
13,ACTCGGAT,0.252
14,TAGAATGA,-0.263
15,AAGGTGGA,-0.0852
16,ATACGACC,0.474
17,CGAACGAC,0.401
18,GTGACCAC,-0.283
19,GACGTAGC,0.0263
20,CTTAGATC,-0.0871
21,AACCGTAC,0.311
22,AATATACT,-0.0413
23,CCCTCACA,-0.164
24,ATAGCGAC,0.17
25,AATTAACG,0.272

row,Sequence,PBM E-score
1,AAATGAAC,0.118
2,ACAATCCT,-0.183
3,AGTACGAG,0.428
4,CTCCTTAC,0.112
5,CCATCAAG,-0.12
6,GACGAGAC,0.0394
7,GTCGCTTA,0.396
8,CTCAACAC,-0.0233
9,ACGACGAA,0.375
10,AGCGCAAC,0.149
11,AACTGGTG,-0.163
12,CCTCCTCC,-0.105
13,ATTCGAAC,0.119
14,ACCGTAAA,0.368
15,AATACTAG,0.00488
16,AAACTTTA,-0.0184
17,CCCGCCAA,0.00973
18,CCGACAGG,-0.0268
19,GGATCGTA,0.422
20,GGTATAGA,0.111
21,AGTAAAAG,0.168
22,TGAACTCA,-0.00504
23,CCTCGTAC,0.477
24,CACTCGAA,0.0152
25,AGACGACA,0.104

row,Sequence,PBM E-score
1,CAAACGAG,0.484
2,ACCGGTTA,0.118
3,CGATATGC,0.149
4,CCTAAACA,-0.063
5,ATAGTACA,0.149
6,ACGTTCAA,0.238
7,GGCGTAAA,0.279
8,CGTCGTCA,0.055
9,GTACGACA,0.468
10,GCGAGGCC,0.2
11,TGTCGGAA,0.0576
12,GATGATAC,0.0998
13,TGTAAAAA,-0.0321
14,AGATACGG,0.307
15,CACATACG,0.401
16,TATGCGCA,0.0561
17,TAACGTTA,0.102
18,CTCTCTTC,-0.29
19,TCATCAGA,-0.187
20,AGTACGAT,0.345
21,ATAATTGC,-0.037
22,CGCATAGC,0.265
23,GGCAGAGA,-0.14
24,CTTAGCGC,0.126
25,AACGTACC,0.256

row,Sequence,PBM E-score
1,CTCGTACA,0.489
2,CACGAGAG,0.0635
3,GGTAAAAC,0.0926
4,GTACGGCA,0.364
5,AGTCGTCG,0.0489
6,GTCGTTAA,0.465
7,ATATCTAG,-0.0547
8,CCCTGTAG,-0.234
9,CCTGGCAA,-0.125
10,CATATACA,0.05
11,ACGTCTTC,0.0586
12,CATATACC,-0.0116
13,CCATCGAA,-0.132
14,AAAACCAC,-0.0422
15,CGTTTACC,0.449
16,AACAAGGC,-0.167
17,CAGCTAGG,-0.352
18,CGTTTAAC,0.473
19,GACGAAAC,0.251
20,ATATATCC,0.0459
21,GCCTTCGC,-0.106
22,GCCGTAAA,0.385
23,CTACGGGC,-0.0221
24,AGAGTGGG,0.0465
25,AGTATAAA,0.238

row,Sequence,PBM E-score
1,CACTTAAG,-0.0164
2,ACGAGAAG,0.277
3,ACAGTTTC,-0.0564
4,GACGTATA,0.424
5,ATATATAA,0.141
6,CCTTTACA,-0.0853
7,AGTTTACA,-0.0264
8,CTATTGAC,-0.166
9,ACTTCACG,0.0222
10,ACGAACCA,0.376
11,ACTTACGG,0.194
12,CTCACGAC,-0.146
13,GTGCTATA,0.128
14,AGCGTGAA,-0.0302
15,AAACGGAC,0.337
16,CACGATCG,0.125
17,CGTTCAGA,0.372
18,ACCGCTTC,-0.203
19,AGGTATAT,-0.0562
20,AATCGTAA,0.368
21,AGCCGTAG,-0.0316
22,CGTTACGA,0.417
23,CCTCATAG,-0.226
24,CCTGCGCG,-0.0152
25,ACAAGCCC,-0.1

row,Sequence,PBM E-score
1,ATATAATA,-0.0226
2,AGTTCCGC,0.0626
3,GACGACAA,0.0707
4,GGACCTAC,0.0699
5,CGGTACAA,0.222
6,CGGTCGTC,0.0119
7,CGAACGGA,0.223
8,ACAAACGG,0.328
9,CAGAAAGA,-0.00388
10,CGTTAAAA,0.364
11,ATGATCCG,-0.0506
12,AGCTTATA,0.0662
13,GACCAAGC,-0.234
14,ATCTGTTC,0.0527
15,CACCACCC,-0.124
16,ACACGAAT,0.258
17,AGTCGTAC,0.452
18,GAGTGAGA,-0.214
19,AAACGTGG,0.255
20,ACTACCAG,-0.0238
21,GCCGTAAC,0.225
22,ATCCCGTG,0.0975
23,GATAGAAA,0.0471
24,CAACGAGG,0.278
25,CATACGTC,0.215

row,Sequence,PBM E-score
1,CATCGTCC,-0.0591
2,GAAATGTC,-0.0124
3,ATATAATC,-0.158
4,GATGGTAC,0.139
5,AGACGATA,0.138
6,AATCGATT,0.128
7,CGGAACGC,0.243
8,GCCTTGAA,-0.189
9,CCTTGCCC,-0.056
10,GCCAATAC,0.0787
11,TCACGAAA,-0.0654
12,CGCGTTTA,0.415
13,ACCGTAAT,0.0464
14,CATATACG,0.463
15,CTCGAGCC,0.135
16,AATACGCC,0.00457
17,AAGTCGTG,-0.0736
18,AGACGGCC,-0.222
19,AGACCCCA,-0.148
20,ACTCGTCA,-0.0246
21,AGAAGTTG,0.0297
22,AGACTGCG,-0.17
23,ATACGATC,0.465
24,AGACGAAT,0.0524
25,CTACGCTA,-0.04

row,Sequence,PBM E-score
1,CGTCGTAA,0.457
2,CACGACTA,-0.0651
3,AGTACGCG,0.189
4,AGTATGCC,-0.189
5,GCGGTACC,0.0215
6,AGGTGCTG,-0.387
7,ACGTTTTG,-0.0436
8,GCGAACCA,0.164
9,AAGGTACT,0.00877
10,TTCAGCAA,-0.0506
11,TAATCGAA,0.226
12,AGTCGAGC,-0.152
13,GGTCGTAC,0.462
14,GGATCGCC,-0.0204
15,CGACGACA,0.173
16,AACTAGTA,-0.0317
17,GGTATGCA,-0.00862
18,ACGACCGC,0.359
19,ACGAGGCG,0.4
20,GGGAGGTA,0.132
21,AACGACGC,0.442
22,GCGTTTTA,0.206
23,ATTTTACC,0.00835
24,ATAAACGG,0.434

# Source: the supplement of paper PMC3334620
